Data reported in PubChem BioAssay AID504866 (Johns Hopkins Ion Channel Center, 2011).
Calls of active or inactive are those of the source.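 The calls were made as follows: active = compound cutting the TRPC4 channel signal by more than 30% at some tested dose, with a fitted dose response curve; inactive = no inhibition at any dose, or no curve fitted.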

Each molecule was assayed against Short transient receptor potential channel 4 (Mus musculus) (UniProt Q9QUQ5) (assay: mouse TRPC4 blockers, membrane potential readout – cell-based, HEK293 TRPC4/mu-opioid, concentration-response, set 2, selectivity assay for TRPC6 selective inhibitor project, SAR follow-up (AID 504866)). Details: DAMGO, membrane potential dye; series mostly up to 20 µM.
Chain of Short transient receptor potential channel 4 (Mus musculus) (Q9QUQ5 whole entry, looked up): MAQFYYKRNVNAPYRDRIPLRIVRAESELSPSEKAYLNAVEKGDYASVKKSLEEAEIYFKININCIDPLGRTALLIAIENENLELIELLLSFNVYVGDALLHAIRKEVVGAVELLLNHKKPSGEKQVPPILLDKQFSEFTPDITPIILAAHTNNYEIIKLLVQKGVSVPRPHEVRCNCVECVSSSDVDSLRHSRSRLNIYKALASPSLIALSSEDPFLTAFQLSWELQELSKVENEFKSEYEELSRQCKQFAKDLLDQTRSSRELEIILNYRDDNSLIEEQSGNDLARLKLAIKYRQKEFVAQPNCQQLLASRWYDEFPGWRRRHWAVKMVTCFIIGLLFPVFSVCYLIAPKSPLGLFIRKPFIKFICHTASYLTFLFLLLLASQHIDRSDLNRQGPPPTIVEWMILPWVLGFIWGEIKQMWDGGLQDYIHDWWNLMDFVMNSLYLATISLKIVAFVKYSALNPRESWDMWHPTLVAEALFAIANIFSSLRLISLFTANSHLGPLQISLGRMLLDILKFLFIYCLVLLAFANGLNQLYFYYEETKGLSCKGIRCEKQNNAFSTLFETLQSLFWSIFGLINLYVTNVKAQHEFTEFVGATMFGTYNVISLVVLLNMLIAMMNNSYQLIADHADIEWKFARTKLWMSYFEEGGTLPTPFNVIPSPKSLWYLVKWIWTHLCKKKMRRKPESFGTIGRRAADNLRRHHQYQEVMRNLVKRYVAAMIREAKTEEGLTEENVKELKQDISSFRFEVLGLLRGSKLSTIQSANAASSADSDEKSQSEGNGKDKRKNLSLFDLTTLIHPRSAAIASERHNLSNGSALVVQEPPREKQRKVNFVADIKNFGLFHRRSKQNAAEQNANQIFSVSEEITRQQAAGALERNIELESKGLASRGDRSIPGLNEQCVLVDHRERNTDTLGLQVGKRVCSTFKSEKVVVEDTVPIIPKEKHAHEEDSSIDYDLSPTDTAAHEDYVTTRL

**Q.** How did the outcome turn out when `Cc1ccc(C)c(N2CCN(C(=O)c3ccc4nsnc4c3)CC2)c1` was run?
**A.** inactive

**Q.** For `CC(C)CN1CCN(Cc2ccc3nsnc3c2)CC1CCO` (stereo unspecified), which outcome is on record?
**A.** inactive

**Q.** Which outcome does the source give for `CSCc1cc(N2CCOCC2)nc(-c2ccccn2)n1` here?
**A.** inactive

**Q.** How did the outcome turn out when `Cc1cccc(CN2CCN(Cc3ccc4nsnc4c3)CC2CCO)n1` (stereo unspecified) was run?
**A.** inactive

**Q.** `OCCC1CN(Cc2ccc3nsnc3c2)CCN1CCCc1ccccc1` (stereo unspecified) was tested. Which outcome did it give?
**A.** inactive

**Q.** Which outcome does the source give for `OCCC1CN(Cc2ccc3nsnc3c2)CCN1C1CCCC1` (stereo unspecified) here?
**A.** inactive

**Q.** `CN1CCN(Cc2ccc3nsnc3c2)CC1CCO` (stereo unspecified) was tested. Which outcome did it give?
**A.** inactive

**Q.** How did the outcome turn out when `CC(C)CCN1CCN(Cc2ccc3nsnc3c2)CC1CCO` (stereo unspecified) was run?
**A.** inactive

**Q.** For `CN1CCC(N2CCN(Cc3ccc4nsnc4c3)CC2CCO)CC1` (stereo unspecified), which outcome is on record?
**A.** inactive

**Q.** With `O=S(=O)(Cc1cc(N2CCN(c3ccccc3)CC2)nc(-c2ccccn2)n1)c1ccccc1` as the molecule, how does the outcome read?
**A.** inactive

**Q.** How did the outcome turn out when `CSCc1cc(N(C)c2ccccc2)nc(-c2ccccn2)n1` was run?
**A.** inactive

**Q.** How did the outcome turn out when `Clc1ccc(SCc2cc(N3CCCCC3)nc(-c3ccccn3)n2)cc1` was run?
**A.** inactive

**Q.** For `CC(C)N1CCN(Cc2ccc3nsnc3c2)CC1CCO` (stereo unspecified), which outcome is on record?
**A.** inactive

**Q.** How did the outcome turn out when `O=S(=O)(Cc1cc(N2CCOCC2)nc(-c2ccccn2)n1)c1ccccc1` was run?
**A.** inactive

**Q.** How did the outcome turn out when `CC(C)N1CCC(N2CCN(Cc3ccc4nsnc4c3)CC2CCO)CC1` (stereo unspecified) was run?
**A.** inactive

**Q.** How did the outcome turn out when `Cc1ccccc1CN1CCN(Cc2ccc3nsnc3c2)CC1CCO` (stereo unspecified) was run?
**A.** inactive
